In PubChem BioAssay AID687001 (Broad Institute, 2013):
Entries with a potency or affinity are not part of this list.

Each compound was assayed against Protein S100-A4 (Homo sapiens) (UniProt P26447) (assay: human S100A4 peptide interaction inhibition curves – biochemical, fluorescence polarization, cherry-picked hits, dose response (AID 687001;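 note: 0% = DMSO neutral control wells and -100% = TFP positive control wells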)). Conditions: FP, S100A4/TAMRA-myosin IIA peptide binding; series mostly up to 11 µM; activity change, negative = inhibition: at the top concentration;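 active = signal-lowering compounds whose fitted half-maximal concentration is at or below twice the top tested dose in every run; inconclusive = runs disagree, flat 30 to 70% inhibition, or poor curve fit; inactive = the rest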.
Chain of Protein S100-A4 (Homo sapiens) (P26447 whole entry, looked up): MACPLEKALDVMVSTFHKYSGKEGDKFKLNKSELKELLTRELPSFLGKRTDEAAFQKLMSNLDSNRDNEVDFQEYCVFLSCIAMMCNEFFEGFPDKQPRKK

Activity change, negative = inhibition, inactive:
O=C(COC(=O)CCCN1C(=O)c2cccc3cccc(c23)C1=O)NC1CCS(=O)(=O)C1 (centres undefined) -3.93%
CN1C(=O)c2cc(NC(=O)Cc3cccs3)ccc2OC[C@H]2O[C@H](CC(=O)N[C@H]3CCN(Cc4ccccc4)C3)CC[C@@H]21 32.8%
COc1c(Br)cc([N+](=O)[O-])c(OC)c1C(=O)NC(=O)Nc1c(Cl)cccc1Cl -2.6%
Cn1c(/C(C#N)=C(\O)c2cc(Cl)sc2Cl)nc2ccccc21 -2.38%
Cc1noc(C)c1S(=O)(=O)N(C)C[C@H]1OCCCC[C@H](C)Oc2ccc(NS(=O)(=O)c3ccccc3)cc2C(=O)N([C@H](C)CO)C[C@@H]1C 17%
O=C(Nc1ccc2c(c1)CN(Cc1ccco1)CC2)C1CCCO1 (centres undefined) 8.73%
CNC[C@@H]1Oc2ccc(NC(=O)Nc3cccc4ccccc34)cc2C(=O)N([C@H](C)CO)C[C@@H]1C 0.263%
CC(NC(=O)c1ccc(N2CCCC2)c([N+](=O)[O-])c1)c1ccc(S(N)(=O)=O)cc1 (centres undefined) -3.17%
C[C@@H]1CN([C@H](C)CO)C(=O)c2cccc(NS(C)(=O)=O)c2O[C@@H]1CN(C)CC1CC1 -2.8%
COc1ccccc1C(=O)NC(=O)COC(=O)c1ncc(Cl)c(Cl)c1Cl 12.5%
O=C(NCCC1CCCCN1S(=O)(=O)c1cccs1)C(=O)Nc1ccc(F)cc1 (centres undefined) 3.97%
Cc1c(C(=O)OCC(=O)N(C)CC(=O)Nc2ccc(F)cc2)oc2ccccc12 5.97%
O=C(CSc1ncnc2c1nnn2Cc1ccc(F)cc1)NCC1CCCO1 (centres undefined) -8.11%
O=C(Nc1cc(Cl)ccc1O)C1CC(c2c(F)cccc2Cl)=NO1 (centres undefined) 22.2%
O=C(Nc1ccc2ccccc2c1)c1ccccc1Cl 0.242%
COc1ccc(S(=O)(=O)Nc2cccc3c2O[C@@H](CN(C)S(=O)(=O)c2c(C)noc2C)[C@H](C)CN([C@@H](C)CO)C3=O)cc1 1.14%
O=C(c1ccccc1)c1ccc2nc(N3CCCCC3)c3nncn3c2c1 4.91%
Cc1ccc(C(=O)N2CCCC(CCC(=O)N3CCN(c4ccccn4)CC3)C2)cc1 (centres undefined) 3.63%
CCOc1ccc(/C=N/NC(=O)c2ccccc2C)cc1CN1CC2CC(C1)c1cccc(=O)n1C2 (centres undefined) -2.24%
COCC(=O)N(C)C[C@H]1Oc2cc(C#CCN(C)C)ccc2S(=O)(=O)N([C@@H](C)CO)C[C@H]1C 2.11%
O=C(CSc1ccc([N+](=O)[O-])cn1)Nc1ccc2c(c1)OCO2 -0.303%
CC(C)c1ccc(/C=N/n2c(COc3ccccc3)n[nH]c2=S)cc1 -2.63%
COc1cc(/C=C2\SC(=S)N(NC(=O)c3cccc(O)c3)C2=O)ccc1O 60.1%
C[C@@H]1CCCCO[C@@H](CN(C)C(=O)CCC(F)(F)F)[C@@H](C)CN([C@@H](C)CO)C(=O)c2cc(NC(=O)c3ccccc3)ccc2O1 1.8%
COC(=O)[C@]12CCCCC=C1N(Cc1ccc(Cl)cc1Cl)C(=O)[C@H](CC(=O)N1CCCC1)C2 -3.46%
CCS(=O)(=O)Nc1ccc2c(c1)C(=O)N(C)C[C@@H](OC)[C@@H](C)CN(C(C)=O)[C@H](C)CO2 -0.437%
COc1cc(S(=O)(=O)N2CCOCC2)cc(C(=O)c2nccn2C)c1OC -2.32%
CC(C)NC(=O)N1[C@@H](CO)[C@@H](c2ccccc2)C12CN(C(=O)Cc1cccnc1)C2 3.57%
CN(CC(=O)Nc1ccc(F)cc1)C(=O)CCc1nc2sc3c(c2c(=O)[nH]1)CCCC3 51.8%
CC(C)[C@H](NC(=O)c1ccccc1F)C(=O)NCc1ccc(S(N)(=O)=O)cc1 -2.08%
O=C(c1cccc(F)c1)N1CC[C@H]2[C@H](CO)Nc3ccc(-c4ccc(F)cc4)cc3[C@H]21 3.72%
CCCn1cnc2c(oc3ccccc32)c1=O -0.695%
CC(=O)Nc1cccc(C(=O)NC2CCCc3c2cnn3-c2ccccc2F)c1 (centres undefined) -12.2% [at 5.6 µM]
C(=Cc1nc2ccccc2o1)c1ccc2c(c1)OCO2 -1.59%
O=C1N[C@@H](Cc2ccccc2)COC(=O)[C@@H](Cc2ccc(F)cc2)CC/C=C/C[C@H]1CC(=O)N(CCO)Cc1ccccc1 -2.62%
Cc1[nH]c2ccccc2c1CC(=O)Nc1ccc(Nc2cccnc2)c(Br)c1 19.9%
C[C@H](NC(=O)C[C@H]1C[C@@H]2c3cc(NC(=O)CN(C)C)ccc3O[C@@H]2[C@H](CO)O1)c1ccccc1 8.25%
CC(=O)N1[C@H](C(=O)NCCCN(C)C)[C@@H](CO)[C@@H]2Cn3c(ccc(-c4cccc(F)c4)c3=O)[C@@H]21 -0.912%
Cn1cnc(S(=O)(=O)N2C[C@H](O)COC[C@@H]3O[C@H](CC(=O)NC4CCCC4)CC[C@H]32)c1 1.12%
